High-throughput results deposited in PubChem by The Scripps Research Institute Molecular Screening Center.
Sampled rows, rich in hits. Any-hit rate of the full collection: about 2.9%.
EBNA-1 inhibitor: blocks EBNA-1 binding to DNA; EBNA-1 DNA binding, fluorescence polarization; inhibition, % at 14.8 µM; 0.34% of 300,000 active; AID 1950; in the data active means inhibition above about 28%
PAFAH1B3 FP inh: inhibitors of human PAFAH1B3 | Q15102 | inhibition, % at 3.39 µM | AID 492972 | recombinant PAFAH1B3, FP-rhodamine probe, fluorescence polarization | 0.28% of 340,000 active;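 active means inhibition above the screen-wide average of all tested compounds plus 3 SD, cut at about 25% in these data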
Target sequence (Q15102 whole entry, looked up): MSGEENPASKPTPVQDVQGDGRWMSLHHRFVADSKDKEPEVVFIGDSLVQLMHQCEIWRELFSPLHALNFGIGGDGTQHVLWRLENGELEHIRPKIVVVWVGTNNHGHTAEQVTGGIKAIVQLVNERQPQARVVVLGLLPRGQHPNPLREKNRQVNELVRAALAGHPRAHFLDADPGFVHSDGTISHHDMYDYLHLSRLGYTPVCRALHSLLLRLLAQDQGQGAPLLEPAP
PAFAH1B2 inh: inhibitors of human PAFAH1B2; inhibition, % at 3.39 µM; 1.2% of 340,000 active; P68402; recombinant PAFAH1B2, FP-rhodamine activity probe, fluorescence polarization;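 active means inhibition above the mean of all tested compounds plus 3 SD, cut at about 24% in these data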
ZTA DNA inh: blocks Epstein-Barr virus ZTA, an EBNA-1 counter-screen. P03206. ZTA-DNA binding, fluorescence polarization. inhibition, % at 11 µM. 0.15% of 320,000 active; in the data active means inhibition above about 33%
PAFAH2 inh: PAFAH2 (human) inhibition; Q99487; recombinant PAFAH2, FP-rhodamine activity probe, fluorescence polarization; inhibition, % at 3.39 µM; 0.99% of 340,000 active; AID 492956;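 active means inhibition above the mean over all tested compounds plus 3 SD, cut at about 30% in these data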;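 further: inhibitors block probe labeling of enzyme so polarization drops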
pPAFAH inh: pPAFAH (human) enzyme inhibition; Q13093; recombinant pPAFAH, FP-rhodamine probe fluorescence polarization; inhibition, % at 3.39 µM; 1.5% of 330,000 active; AID 463082;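 active means inhibition above the mean inhibition across the screen plus 3 SD, cut at about 25% in these data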;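 further: inhibitors block binding of the rhodamine activity-based probe so polarization drops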
Target sequence (Q13093 whole entry, looked up): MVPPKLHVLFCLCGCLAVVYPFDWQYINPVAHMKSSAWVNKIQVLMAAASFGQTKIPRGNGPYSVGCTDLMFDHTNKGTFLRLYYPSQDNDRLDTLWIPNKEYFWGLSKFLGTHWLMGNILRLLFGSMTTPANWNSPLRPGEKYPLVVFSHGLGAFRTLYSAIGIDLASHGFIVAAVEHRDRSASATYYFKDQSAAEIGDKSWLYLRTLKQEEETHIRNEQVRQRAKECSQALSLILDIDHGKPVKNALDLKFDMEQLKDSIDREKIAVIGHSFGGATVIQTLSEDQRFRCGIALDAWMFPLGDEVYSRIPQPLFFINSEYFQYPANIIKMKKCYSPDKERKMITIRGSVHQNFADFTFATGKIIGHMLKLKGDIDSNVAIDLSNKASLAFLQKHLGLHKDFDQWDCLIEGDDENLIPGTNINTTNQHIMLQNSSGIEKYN
Each line names hits and unclear results; the compound was inactive in the other large screens; ! = not active in a repeat.

c1ccc2c(c1)CCN(c1nc(CN3CCOCC3)nc3sc4c(c13)CCCC4)C2	pPAFAH inh 32
Cc1ccn2c(=O)nc(SCC(=O)c3ccc(Cl)cc3)nc2c1	pPAFAH inh 25
CN(CC(=O)Nc1ccc(Cl)c(Cl)c1)C(=O)C12CC3CC(CC(C3)C1)C2	PAFAH1B2 inh 26
COc1ccc(N(CC(=O)N/N=C(\C)CCc2ccccc2)S(=O)(=O)c2ccc(C)cc2)cc1	none
Clc1cccc(Cl)c1CNc1ccc(N2CCCC2)cc1	pPAFAH inh 27 (no result: PAFAH1B3 FP inh, PAFAH1B2 inh, PAFAH2 inh)
C=CCn1c(SCC(=O)c2ccc(O)c(O)c2)nnc1-c1ccc(OC)cc1	pPAFAH inh 29.8 (no result: EBNA-1 inhibitor)
O=C(CSc1nc2ccccc2s1)NNC(=S)Nc1ccccc1	none
Cc1ccc(C(=O)c2c(C)oc3c2C(=O)C(=O)c2ccccc2-3)cc1	pPAFAH inh 26
Cc1ccc(S(=O)(=O)N2[C@@H](c3ccc(Cl)cc3)C(C(=O)O)=CC[C@H]2c2ccc(C(C)C)cc2)cc1	PAFAH1B2 inh 93
COC(=O)c1c(C)[nH]c(C(=O)OC(C)C(=O)N(C)C2CCCCC2)c1C (configuration not stated)	pPAFAH inh 26
Cc1ccc(S(=O)(=O)N(C)C)cc1NC(=O)COC(=O)C1=COCCO1	none (no result: EBNA-1 inhibitor)
CCC(=O)Nc1ccc2nc3c(=O)[nH]c(=S)[nH]c3nc2c1	pPAFAH inh 26
CC1CC(NC(=O)/C=C/C(=O)O)CC(C)(C)C1 (configuration not stated)	PAFAH1B2 inh 24
COc1ccc(-c2ncccc2OC(=O)C23CC4CC(CC(C4)C2)C3)cc1OC	none
O=C(NC(=S)N(CCO)Cc1ccccc1)c1ccc(F)cc1Cl	none
CCn1c(=O)n(CC(=O)Nc2cc(OC)c(OC)c(OC)c2)c(=O)c2ccccc21	none
O=C(O)Cc1ccc(-c2ccccc2-c2ccccc2)cc1	PAFAH1B2 inh 80, pPAFAH inh 29
O=C(Cc1cc(=O)[nH][nH]1)N/N=C/C(Cl)=C/c1ccccc1	pPAFAH inh 26!
CC(C)c1cc2c(c(O)c1O)[C@@]13CCCC(C)(C)C1CC2OC3=O (some centres not stated)	PAFAH1B2 inh 54.0, PAFAH2 inh 61.0, pPAFAH inh 30.1
NCCCC[C@H]1NC(=O)[C@H](CCC(=O)O)NC(=O)c2cc([N+](=O)[O-])cc(I)c2OCC[C@@H](C(N)=O)NC1=O	pPAFAH inh 33 (no result: PAFAH1B3 FP inh, PAFAH1B2 inh, PAFAH2 inh)
Nc1ccc(CSc2ccc(Cl)cc2)cc1	PAFAH1B2 inh 39
O=C(COC(=O)c1cnccn1)Nc1cc(S(=O)(=O)N2CCOCC2)ccc1Cl	none (no result: EBNA-1 inhibitor, ZTA DNA inh)
O=C(CSc1nc2ccccc2s1)NCc1cc([N+](=O)[O-])ccc1O	PAFAH1B2 inh 29
Cc1cc(C)cc(C(=O)OCC(=O)NCc2cccs2)c1	none
CC(=O)Nc1cccc(C(=O)OCC(=O)c2ccccc2Cl)c1	none
COC(=O)c1cccc(NC(=O)CC2C(=O)NCCN2C(=O)c2ccc(F)cc2F)c1 (configuration not stated)	none
CCC(C)(C)C1CCc2[nH]nc(C(=O)NCCCNC(=O)OC(C)(C)C)c2C1 (configuration not stated)	none
O=c1oc2cc(O)c(Cl)cc2c2ccccc12	none
O=C(COC(=O)c1ccc2ncsc2c1)NC(=O)c1ccccc1	none
CNC(=O)CS(=O)CC(=O)Nc1cc(OCCOC)c(Cl)cc1Cl (configuration not stated)	pPAFAH inh 30
O=C1OC[C@H]2CCCN2C(=O)[C@@H](CC(=O)N(CCO)Cc2ccccc2)C/C=C\C[C@@H]1Cc1ccc(F)cc1	PAFAH1B2 inh 31 (no result: EBNA-1 inhibitor, ZTA DNA inh)
O=C(COC(=O)c1ccc([N+](=O)[O-])s1)NCc1ccccc1	none
C=CCOc1ccc(C2OC34CCCCC3C(C#N)(C#N)C2(C#N)C(=N)O4)cc1 (configuration not stated)	PAFAH1B3 FP inh 51, PAFAH1B2 inh 42, PAFAH2 inh 56
Cc1cc2oc(C(=O)N3CCN(Cc4ccccc4)CC3)c(C)c2cc1C	pPAFAH inh 26
Cc1c(C(=O)O)cccc1-n1c(C)cc(/C=C(/C#N)C(=O)NCc2ccccc2)c1C	pPAFAH inh 29.5 (no result: PAFAH1B3 FP inh, PAFAH1B2 inh, PAFAH2 inh)
O=C1CCC/C=C\C[C@@H](CC(=O)N(CCO)Cc2ccccc2)C(=O)N2CCC[C@H]2CO1	none (no result: EBNA-1 inhibitor, ZTA DNA inh)
CN(CC(=O)Nc1ccc(Cl)c(Cl)c1)C(=O)CC1OC(=O)c2ccccc21 (configuration not stated)	none
CCCc1c(C(=O)N/N=C(/C)c2ccncc2)nnn1-c1nonc1N	none
COc1ccc(CCN2CC(C(=O)NCCc3cnn(C)c3)CCC2=O)cc1 (configuration not stated)	none
CCOC(=O)C1=C(CSc2nc3c(cc2C#N)CN(C)CC3)OC(N)=C(C#N)C1c1ccc(Cl)cc1 (configuration not stated)	pPAFAH inh 29
CC(NC(=O)COC(=O)c1ccc2ccccc2n1)C1CC2CCC1C2 (configuration not stated)	none
Oc1ccc(N2CCN(C(c3cccs3)c3nnnn3CCc3ccccc3)CC2)cc1 (configuration not stated)	pPAFAH inh 30
Cc1csc(NC(=O)c2cc(-c3ccco3)nc3ccccc23)n1	pPAFAH inh 25
O=C1NN(c2cccc(Br)c2)C(=O)/C1=C/c1ccc(-c2cc([N+](=O)[O-])ccc2O)o1	PAFAH1B3 FP inh 31, PAFAH2 inh 47, pPAFAH inh 28
CCc1ccc(CNC(=O)c2ccc(OC3CCN(C(=O)COC)CC3)cc2)nc1	none (no result: EBNA-1 inhibitor, ZTA DNA inh, pPAFAH inh)
CC(C)(C)c1ccc(-c2nnc(SCC(=O)NC3CCS(=O)(=O)C3)n2N)cc1 (configuration not stated)	none
O=C(CC(NC(=O)C(F)(F)F)c1ccccc1)Nc1nnc(CCc2ccccc2)s1 (configuration not stated)	none
CCOC(=O)c1sc(NC(=O)CN(CC(C)C)CC(C)C)c(C(=O)OCC)c1C	PAFAH1B2 inh 33
CS(=O)(=O)c1cccc(C(=O)OCC(=O)Nc2ccc3c(c2)OCO3)c1	none (no result: EBNA-1 inhibitor)
Cc1ccc2c(c1)C1(C(=O)N2)N2CCCC2C(C(=O)c2ccc3ccccc3c2)C12C(=O)Nc1ccccc12 (configuration not stated)	none (no result: EBNA-1 inhibitor, ZTA DNA inh, pPAFAH inh)
CC1(OC(=O)C2CCCC2)C(=O)C=C2C=C(c3ccsc3)N(CC3CC3)C=C2C1=O (configuration not stated)	none
